# TbPYK inhibitor: inhibitors of Trypanosoma brucei pyruvate kinase; Q57TT1; TbPYK enzyme, Kinase-Glo Plus ATP luminescence, 45 min; Potency, µM (series often up to 76.8 µM), actives largely listed as inhibitors; actives 0.12% (n = 410,000); AID 624173; note: nearly all actives have a fitted effect of over 50% in size
#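 Enzyme and substrate buffer are dispensed first and compound is pin-transferred. ADP at 130 uM final then starts the reaction, which runs 45 min at room temperature. Detection reagent is added for 10 min before luminescence is imaged.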
# Sm TGR block: blocks Schistosoma mansoni thioredoxin glutathione reductase. purified TGR, DTNB reduction, TNB absorbance 405 nm. actives 3% (n = 360,000). Potency, µM (titrated, usually from 114 µM), actives largely listed as inhibitors; note: nearly all actives have a fitted effect of over 60% in size
#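 Kinetic colorimetric format: TGR-catalysed, NADPH-driven DTNB reduction monitored via TNB absorbance. Enzyme dispensed at 20 nM; compound exposure 15 min at room temperature before reaction start.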
# Cycloheximide cs: counter-screen hit for Shiga toxin inhibitors, cycloheximide; actives 12% (n = 300,000); AID 2314; max response, %; cell reporter, cycloheximide protein synthesis inhibition counterscreen; in the data active = max response mostly above about 13%, no sharp cut-off; inactive = mostly below about 14%; note: read at 38.3 µM for the half of the compounds with a filed dose
# LmPK inh: blocks Leishmania mexicana pyruvate kinase activity; Q27686; purified LmPK, Kinase-Glo ATP luminescence, 1 h; Potency, µM (top dose mostly 57.5 µM), usual class: inhibitors; actives 0.37% (n = 290,000); AID 1721
#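 Pyruvate kinase activity monitored as ATP production (luciferase luminescence). Conditions: 0.1 nM enzyme, 0.5 mM PEP, 0.1 mM ADP, 1 h, RT; normalized against uninhibited and no-enzyme wells.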
# Giardia FBPA inh: blocks Giardia fructose-bisphosphate aldolase activity. actives 0.71% (n = 290,000). AID 2451. purified Giardia FBPA. Potency, µM (titrated, usually from 59.6 µM), actives largely listed as inhibitors; note: nearly all actives have a fitted effect of over 55% in size
# Target sequence (A8B2U2 whole entry, looked up): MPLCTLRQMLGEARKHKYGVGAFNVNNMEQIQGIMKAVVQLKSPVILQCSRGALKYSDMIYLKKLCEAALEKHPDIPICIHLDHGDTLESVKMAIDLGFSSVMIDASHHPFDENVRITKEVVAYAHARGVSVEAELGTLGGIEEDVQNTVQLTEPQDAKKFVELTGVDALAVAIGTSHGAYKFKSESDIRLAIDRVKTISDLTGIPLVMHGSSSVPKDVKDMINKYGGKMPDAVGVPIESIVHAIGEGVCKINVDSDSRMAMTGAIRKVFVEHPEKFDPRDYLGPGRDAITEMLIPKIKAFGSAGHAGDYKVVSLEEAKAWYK
#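 Giardia FBPA (40 nM reagent) was preincubated 10 min at RT with compound (up to 57.5 uM final), then substrate plus GAPDH/TPI/NAD/arsenate coupling system with diaphorase/resazurin was added; resorufin fluorescence (525/598 nm) was read after 20 min.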
# Shiga toxin inh: Shiga toxin inhibition; actives 9.2% (n = 290,000); Vero cells, Shiga toxin protein synthesis inhibition reporter; AID 2315; inhibition, % at 38.7 µM; in the data active = inhibition mostly above about 28%, no sharp cut-off; inactive = mostly below about 43%
# Numbers stand for hits; - = inactive; ? = inconclusive; . = not tested or not shown; ! = not confirmed by another sample; [ ] = dose if it differs, or a comment. Many of the other results were omitted from the sample, so hits are more common in it than they were. Unless noted, calls come from the whole dose curve; as a rule, active = well fitted curve in the direction sought with a large enough effect; inconclusive = small, poorly fitted or top-dose-only effect, or another doubt; inactive = no such curve, though single readings can be large; an effect the other way counts as inactive or inconclusive.
SMILES,TbPYK inhibitor,Sm TGR block,Cycloheximide cs,LmPK inh,Giardia FBPA inh,Shiga toxin inh
COc1ccc(-c2cc(C(C)=O)c(C)n2CCC(=O)Nc2cccc(C)c2C)cc1,-[15.4 µM],-,.,.,.,.
COc1cc(OC)c(NC(=O)/C=C/C(=O)O)cc1Cl,-,50µM,-,-,-,-
N=c1oc2ccc(Br)cc2cc1C(=O)NCc1ccc(F)cc1,-,-,22.6,-,.,-
CC(O)/C=C/c1ccc2ccccc2n1 (stereo not drawn),-,-,23.2,-,-,33.0
CNC(=S)SCCOc1ccc(C)cc1,-,-,-,-,-,-
COc1cccc(OCc2nc3ccccc3n2Cc2ccccc2)c1,-,-,.,.,.,.
CCCn1c(COc2ccccc2OC)nc2ccccc21,-,-,14,-,-,.
COc1cccc(OC)c1C(=O)Nc1ccc(S(=O)(=O)Nc2nccc(C)n2)cc1,-,-,.,.,.,.
Cc1cc(=O)oc2cc3oc(=O)cc(C)c3cc12,-,-,-,-,-,.
Nc1nc(N)c(-c2ccccc2)s1,-,.,.,.,.,.
CCn1c(=O)cc(SCC(=O)NCc2ccc(F)cc2Cl)c2ccccc21,-,-,.,.,.,.
COc1ccc(CCC(=O)NCC23CC4CC(CC(C4)C2)C3)cc1,-,-,14.8,-,-,-
Cc1nc(S(=O)(=O)c2ccc(Cl)cc2)c(N(C)C)o1,-,10µM,-,-,-,-
Fc1ccccc1NC(=S)Nc1cccc2cnccc12,-,40µM,-,-,?,-
Cc1cc(C)c(NC(=O)CC(=O)c2ccccc2)c(Cl)c1,-,-,22,-,-,65
CCCn1nc(NC(=O)c2ccco2)c2cc3cc(C)ccc3nc21,-,11µM,-,-,-,-
Cc1cc(C)c(NC(=O)Cc2csc(C)n2)c(Cl)c1,-,-,.,.,.,.
CCOc1ccc(CCNC(=O)CCc2c(C)nc3c4c(C)cc(C)nc4nn3c2C)cc1,-,-,.,.,.,.
COc1ccc(-c2nnc(SCc3nc4ccccc4c(=O)[nH]3)o2)cc1,-,-,41.1,-,-,62.8
CCCn1cnc2cc(NCc3ccccn3)ccc21,-,-,37,-,?,85
COc1ccc(C(=O)Cc2ccc(F)cc2)c(OC)c1,-,-,64.4,-,-,79.8
O=C(Nc1ccc2c(c1)OCCO2)c1ccc(Cl)c(S(=O)(=O)N2CCOCC2)c1,-,-,42,-,-,66
CCS(=O)(=O)N1CCc2cc(C(=O)N3CCN(c4ccccc4)CC3)ccc21,-,-,.,.,.,.
O=C(Nc1ccc2c(c1)nc1n2CCN(C2CCCCC2)C1)NC1CCCCC1,.,13µM,-,-,?,-
Cc1ccc(-c2nc(S(=O)(=O)c3ccc(C)cc3)c(N(C)C)o2)cc1,-,2.5µM,-,-,?,-
SMILES,TbPYK inhibitor,Sm TGR block,Cycloheximide cs,LmPK inh,Giardia FBPA inh,Shiga toxin inh
Nc1cccc(B(O)O)c1,.,.,.,.,-,.
COc1ccc(Cl)c(Cn2c(NCc3ccco3)nc3c2c(=O)n(C)c(=O)n3C)c1,-,50.1µM,-,-,?,-
Cc1ccc(S(=O)(=O)c2nc(-c3ccccc3Cl)oc2N(C)C)cc1,-,-,57,-,.,86
N#Cc1ccc(CN2CCC3(CC2)CCN(C(=O)c2ccncc2)CC3)cc1,-,.,.,.,-,.
CCN(CC)S(=O)(=O)c1cc(C(=O)OCC(=O)Nc2cccc(S(=O)(=O)N(C)C)c2)ccc1F,-,-,-,-,-,-
COc1ccccc1CN1CCN(Cc2nc(-c3cccs3)no2)CC1,-,-,50,-,-,85
Cc1ccc(C(=O)Oc2ccc(/C=C3\C(=N)N4N=C(N5CCOCC5)SC4=NC3=O)cc2)cc1,-,-,26.1,-,?,59.3
COc1cccc(-c2nc(CS(=O)(=O)CC(=O)NC3CCCCCC3)c(C)o2)c1,-,?,-,-,-,-
O=c1cc(CN2CCN(Cc3ccccc3)CC2)c2cc3c(cc2o1)CCC3,-,35.5µM,-,-,-,-
O=C(Nc1ccc2c(c1)OCO2)c1ccc(Cl)c(S(=O)(=O)N2CCOCC2)c1,-,-,16,-,.,39
C=Cc1ccc(S(=O)(=O)O)cc1,-,.,-,.,-,-
COc1ccc(-c2nc(CN3CCN(Cc4ccccc4)CC3)c(C)o2)cc1,-,-,-,-,-,-
CCC(=O)N1CCc2cc(Br)cc(S(=O)(=O)CCC(=O)N3CCN(c4ccc(OC)cc4)CC3)c21,-,-,.,.,.,.
CCC(CCNC(=O)c1ccccc1)(CCNC(=O)c1ccccc1)[N+](=O)[O-],-,.,.,.,.,.
COCCN(C(=O)COC(=O)/C=C/c1ccc2ccccc2n1)c1c(N)n(Cc2ccccc2)c(=O)[nH]c1=O,-,-,11.0,-,-,-
COC(=O)[C@H](Cc1ccccc1)NC(=O)c1cc(COc2c(F)cccc2F)on1,-,-,52,-,-,67
COc1cccc(-c2nc(CS(=O)(=O)CC(=O)NCCc3ccc(OC)cc3OC)c(C)o2)c1,-,25.1µM!,-,-,-,-
COc1ccc(Nc2nc(-c3ccccc3)nc3ccccc23)c(OC)c1,-,-,-,-,-,-
COc1ccc(C)c2sc(N(Cc3cccnc3)C(=O)CCc3ccccc3)nc12,-[15.4 µM],-,.,.,.,.
CCCCN(C)C(=O)CS(=O)(=O)Cc1nc(-c2cccc(OC)c2)oc1C,-,22.4µM,-,-,-,-
Cc1cc(NC(=O)c2cnn3cccnc23)no1,-,-,53.6,-,-,141.4
COc1ccc(-n2c(SCc3ccccn3)nc3c(c2=O)SCC3)cc1OC,-,-,-,-[11.5 µM],-,-
COc1ccc2c(C)c(CCC(=O)NCCc3ccccc3OC)c(=O)oc2c1,-,-,.,.,.,.
O=C(Nc1ccc(C(=O)NC2CCCCC2)cc1)c1cncc(Br)c1,-,-,-,-,-,-
CCn1ccc2cc(S(=O)(=O)N3CCC(C(=O)NCCc4ccccc4Cl)CC3)ccc21,-,-,.,.,.,.
COc1ccc(Nc2nc3ccccc3n2C)cc1,-,-,35.3,-,?,40.0
